A selection: hits, their analogues and other compounds. The true share with any hit is near 2.8%.
PI5P4Ka inh: blocks human PI5P4K alpha kinase activity; P48426; PI5P4Kalpha enzyme, ADP-Glo luminescence, 60 min; active compounds read low; max response, %; hit rate 1.2% among 330,000; active means max response of -50% or lower; inconclusive means between -30% and -50%; inactive means -30% or higher; further: value at the top dose of about 77 µM
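Reactions run in 0.038 M HEPES pH 7.4, 0.28 mM EGTA, 0.1% CHAPS and 5% DMSO, with PI5P4Kalpha, substrate, compound and 5 microM ATP final, one hour at room temperature. Readout is ADP-Glo luminescence.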
WRN inhibitor: WRN helicase (human) inhibition. hit rate 0.46% among 360,000. Potency, µM (series often up to 114 µM), hits mostly inhibitors. WRN helicase unwinding, fluorescent forked duplex, kinetic. AID 651768; further: nearly all actives have a fitted effect of over 55% in size
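Kinetic fluorescence helicase assay: unwinding of a quenched forked DNA duplex (100 nM final) with 2 mM ATP final raises red fluorescence (525/598 nm). Compounds sat 15 min at room temperature with 20 nM WRN beforehand.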
Pol beta inh: inhibitors of human DNA polymerase beta | AID 485314 | Potency, µM (series often up to 114 µM), usual class: inhibitors | P06746 | hit rate 1.3% among 340,000 | Pol beta primer extension/strand displacement, fluorescence kinetic
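Reaction started by 50 nM substrate onto compound-treated Pol beta (10 nM, 15 min preincubation, room temperature); plates read at 0 min and 10 min. Normalized concentration-effect data fitted by four-parameter Hill equation.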
Pol kappa inh: DNA polymerase kappa (human) inhibition | Q9UBT6 | purified Pol kappa, fluorescent DNA synthesis assay, 10 min | Potency, µM (highest dose often 107 µM), most hits filed as inhibitors | hit rate 0.53% among 400,000
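Here, compound and 10 nM enzyme are combined for 15 min at room temperature; adding 50 nM substrate (final) starts DNA synthesis, tracked by fluorescence at 0 and 10 min against buffer-only wells.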
POLI inh: DNA polymerase iota (human) inhibition | Q9UNA4 | Pol iota fluorescent replication assay, 10 min | Potency, µM (titrated, usually from 115 µM), usual class: inhibitors | hit rate 1% among 390,000
Target sequence (Q9UNA4 whole entry, looked up): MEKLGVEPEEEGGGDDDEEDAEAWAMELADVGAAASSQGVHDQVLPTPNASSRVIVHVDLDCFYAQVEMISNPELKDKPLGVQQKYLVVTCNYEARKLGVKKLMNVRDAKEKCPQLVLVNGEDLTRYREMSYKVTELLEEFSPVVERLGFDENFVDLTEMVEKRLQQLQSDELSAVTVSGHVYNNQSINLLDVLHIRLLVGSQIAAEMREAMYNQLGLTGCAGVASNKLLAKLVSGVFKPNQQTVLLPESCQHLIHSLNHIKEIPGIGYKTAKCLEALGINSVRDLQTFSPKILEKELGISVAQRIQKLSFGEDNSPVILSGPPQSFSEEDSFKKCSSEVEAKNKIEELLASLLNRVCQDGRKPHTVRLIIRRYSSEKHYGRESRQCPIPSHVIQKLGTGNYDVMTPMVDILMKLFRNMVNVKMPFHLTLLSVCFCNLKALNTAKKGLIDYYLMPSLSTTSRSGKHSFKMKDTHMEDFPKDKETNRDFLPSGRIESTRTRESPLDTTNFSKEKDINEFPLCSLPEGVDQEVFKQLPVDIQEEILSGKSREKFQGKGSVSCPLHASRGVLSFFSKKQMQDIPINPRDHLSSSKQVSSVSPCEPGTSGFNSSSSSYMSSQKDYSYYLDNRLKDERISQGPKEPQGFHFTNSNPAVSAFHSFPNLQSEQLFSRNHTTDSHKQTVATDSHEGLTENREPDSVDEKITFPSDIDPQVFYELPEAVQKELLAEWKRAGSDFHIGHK
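Fluorescent replication assay read twice, at 0 min and 10 min after adding 50 nM (final) substrate. Enzyme (10 nM) and compounds were first incubated 15 min at room temperature; enzyme-free buffer wells were negative controls.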
POLH inh: DNA polymerase eta (human) inhibition | Potency, µM (highest dose often 114 µM), usual class: inhibitors | hit rate 1.2% among 390,000 | AID 588591 | recombinant Pol eta, fluorescent DNA replication assay | Q9Y253
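Fluorescent replication assay: 50 nM final substrate added after a 15 min room-temperature compound preincubation with 10 nM enzyme. Signal taken at 0 min and again at 10 min.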
Hits are given with their value; i = inactive; ? = inconclusive; nt = no result shown; [ ] = remark or other dose. Unless noted, the call rests on the fitted dose curve; in most records, active means well fitted curve in the direction sought with a large enough effect; inconclusive means small, poorly fitted or top-dose-only effect, or another doubt; inactive means no such curve, though single readings can be large; an effect the other way counts as inactive or inconclusive.

SMILES | PI5P4Ka inh | WRN inhibitor | Pol beta inh | Pol kappa inh | POLI inh | POLH inh
COc1ccc2cc(C(=O)CS(=O)(=O)c3ccccc3)c(=O)oc2c1 | i | i | i | i | i | i
CCOc1ccc(OCCC(=O)NNC(=O)c2nn(C)c(=O)c3ccccc23)cc1 | i | i[11.6 µM] | 35µM | i | ? | ?
CCOc1cc(CNC(=O)NC2COc3ccccc3C2)cc(OCC)c1OCC (stereo not given) | nt | nt | i | i | i | i
O=C1NC(=Nc2cccc(O)c2)S/C1=C\c1cccnc1 | -60.2 | i | i | i | i | i
COc1ccccc1NC(=O)C1=C(C)Nc2nc(-c3ccco3)nn2C1c1ccccc1F (stereo not given) | nt | nt | i | i | i | i
CC(C)(C)n1ncc2c(=O)n(Cc3ccc(F)c(F)c3F)cnc21 | nt | nt | nt | i | i | nt
O=C(NC(=S)Nc1ccc(Cl)c(C(=O)O)c1)c1cccc(COc2ccccc2)c1 | ? | i[11.6 µM] | 40µM | i | i | 79µM
O=C(N/N=C/c1ccoc1)c1cc(Br)ccc1O | ? | i | 20µM | ? | 89.1µM | ?
Cc1cccn2c3c(c(=O)nc12)C(c1ccc(F)cc1)CC(=O)N3 (stereo not given) | nt | nt | i | i | i | i
COc1ccc(-n2ncc(C(=O)N3CCN(c4ccccn4)CC3)c2C2CCN(C(=O)OC(C)(C)C)CC2)cc1 | nt | nt | i | i | i | i
CC1=NN(c2ccc(C)c(C)c2)C(=O)/C1=C/c1ccc2c(c1)n(C)c(=O)n2C | i | i | i | i | 1.4µM | i
COc1ccc2ncc3c(-c4ccc(C)c(C)c4)nn(CC(=O)NC4CCCCC4)c3c2c1 | nt | nt | i | i | ? | i
CCCOc1ccc(C2C(=O)N(C3CCC(C)CC3)CC(=O)N2CCc2ccccc2)cc1OC (stereo not given) | nt | nt | i | i | i | i
COc1ccc(C(=O)NCCc2c[nH]c3ccccc23)cc1OC | i | i | i | i | i | i
CCN(CC)C(=O)c1cccc(NC(=O)CCc2nc3sc4c(c3c(=O)[nH]2)CCCC4)c1 | i | ? | nt | i | ? | i
O=C1c2ccccc2C(=O)N1c1nc(-c2ccc(F)cc2)cs1 | nt | nt | nt | i | i | nt
COc1ccc(CNC(=O)c2cccc(-n3cnc4cccnc43)c2C)cc1 | nt | nt | i | i | i | i
CN(C(=O)c1cc2sccc2n1C)C1CCCCC1 | nt | i | i | i | i | i
Cc1ccc(-c2cc(-c3ccccc3)c(C#N)c(N)n2)o1 | -58.5 | i | i | i | i | i
Cc1cc(C(=O)O)ccc1-c1ccc(CO)o1 | i | i | i | i | i | i
Cc1ccc2c(CC(=O)N3CCN(c4cccc(Cl)c4)CC3)coc2c1C | nt | nt | i | i | i | i
COc1ccc2nc3sc(C(=O)Nc4cc(Cl)c(OC)cc4OC)cc3cc2c1 | nt | nt | ? | i | i | ?
O=C(NCc1ccco1)c1cccn2c(=O)c3cc4ccccc4cc3nc12 | nt | nt | 14.1µM | nt | nt | nt
O=Cc1c(-c2ccc(Cl)cc2)oc2ccc(O)cc12 | -67.0 | ? | nt | ? | ? | 44.7µM
CCN(CC)CCSc1nnc2c3cc(F)ccc3n(CC)c2n1 | nt | nt | i | i | i | i
SMILES | PI5P4Ka inh | WRN inhibitor | Pol beta inh | Pol kappa inh | POLI inh | POLH inh
COc1cc2c(NC3CCN(C)CC3)nc(N3CCCN(C)CC3)nc2cc1OCCCCN | nt | nt | nt | 79µM | 20µM | nt
CC(C)CC(=O)Nc1ccc(C(=O)NNC(=O)C(c2ccccc2)c2ccccc2)cc1 | nt | i | i | i | i | i
CCc1ccc(N2CC(c3nnc(NC(=O)c4ccco4)s3)CC2=O)cc1 (stereo not given) | nt | nt | i | i | i | i
CCCn1c(SCC(=O)N2CCc3ccccc3C2)nc(O)cc1=O | i | i | nt | ? | 10µM | i
CCOc1ccccc1CNC(=O)c1cnc2sc(N3CCC(C)CC3)nn2c1=O | nt | nt | i | i | i | i
COC(=O)c1ccc(COc2ccccc2/C=N/Nc2cccc(C(=O)O)c2)cc1 | i | i | i | ? | ? | 79µM
CCOC1=C/C(=C/c2c(N)n3nc(CC(=O)N4CCCC4)sc3nc2=O)C=CC1=O | -54.7 | i | i | i | ? | ?
